According to PMC5540273 (PLoS ONE, 2017):

Tests used:
Conditions in all cases: concentration: 1 μM,replicates: in singlicate; n = 1
PRKD3 = tested on: PRKD3
PRKG1 = tested on: PRKG1
PRKG2 = tested on: PRKG2
PRKR = tested on: T1, PRKR
T1 construct: gene EIF2AK2

PRKX = tested on: PRKX
PRP4 = tested on: PRP4
PYK2 = tested on: T2, PYK2
T2 construct: gene PTK2B

QSK = tested on: QSK
RAF1 = tested on: RAF1
RET = tested on: RET
RIOK1 = tested on: RIOK1
RIOK2 = tested on: RIOK2
RIOK3 = tested on: RIOK3
RIPK1 = tested on: RIPK1
RIPK2 = tested on: RIPK2
RIPK4 = tested on: RIPK4
RIPK5 = tested on: RIPK5
ROCK1 = tested on: ROCK1
ROCK2 = tested on: ROCK2
ROS1 = tested on: ROS1
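Further: KINOMEscan kinase panel screen.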

Row | Compound | %Inh (PRKD3) | %Inh (PRKG1) | %Inh (PRKG2) | %Inh (PRKR) | %Inh (PRKX) | %Inh (PRP4) | %Inh (PYK2) | %Inh (QSK) | %Inh (RAF1) | %Inh (RET) | %Inh (RIOK1) | %Inh (RIOK2) | %Inh (RIOK3) | %Inh (RIPK1) | %Inh (RIPK2) | %Inh (RIPK4) | %Inh (RIPK5) | %Inh (ROCK1) | %Inh (ROCK2) | %Inh (ROS1)
1 | N#Cc1cccc(C(=O)NC2CCN(c3ccnc(Nc4ccc(F)cc4)n3)C2)c1 (stereo not drawn) [GSK1379708] | 0% | 1% | 0% | 0% | 14% | 29% | 3% | 0% | 2% | 18% | 24% | 0% | 0% | 0% | 0% | 6% | 0% | 0% | 0% | 13%
2 | CC(=O)c1c(-c2ccncc2)[nH]c(-c2ccncc2)c1C [GW493036] | 100% | 75% | 73% | 0% | 0% | 22% | 0% | 0% | 41% | 26% | 17% | 14% | 0% | 0% | 14% | 0% | 0% | 46% | 27% | 0%
3 | CSc1nccc(-c2c(-c3ccc(F)cc3)ncn2CCCN2CCOCC2)n1.Cl [SB-217146] | 0% | 0% | 0% | 0% | 0% | 0% | 5% | 5% | 0% | 2% | 0% | 0% | 0% | 0% | 0% | 3% | 33% | 40% | 10% | 0%
4 | CC(=O)Nc1nc2cnc(Nc3cc(NC(=O)c4cccc(CC(C)(C)C#N)c4)ccc3C)nc2s1 | 0% | 0% | 17% | 0% | 35% | 6% | 9% | 0% | 99.5% | 99.7% | 0% | 22% | 0% | 0% | 0% | 25% | 0% | 19% | 0% | 6%
5 | COc1cc2c(Nc3ccc(NC(=O)c4ccccc4)cc3)ncnc2cc1OCCCN1CCOCC1 [GSK301329] | 0% | 0% | 21% | 0% | 22% | 0% | 0% | 18% | 1% | 79% | 26% | 14% | 21% | 0% | 55% | 0% | 2% | 1% | 0% | 3%
6 | COC(=O)c1cccc(NC(=O)NC2CCN(c3ccnc(Nc4cc(OC)c(OC)c(OC)c4)n3)C2)c1 (stereo not drawn) [GSK1379767] | 0% | 0% | 7% | 19% | 5% | 44% | 0% | 0% | 7% | 11% | 70% | 0% | 67% | 23% | 24% | 26% | 0% | 24% | 20% | 30%
7 | Cl.Nc1n[nH]c2cc(-c3ccccn3)ccc12 [GSK2189892] | 0% | 0% | 0% | 0% | 13% | 24% | 0% | 0% | 6% | 2% | 47% | 0% | 24% | 0% | 0% | 4% | 6% | 0% | 5% | 12%
8 | O=C(Nc1n[nH]c2cc(-c3ccco3)ccc12)C1CC1 [SB-737447] | 0% | 0% | 0% | 0% | 0% | 13% | 23% | 20% | 0% | 0% | 81% | 10% | 79% | 13% | 0% | 36% | 3% | 0% | 0% | 2%
9 | CN(c1ccccc1CNc1nc(Nc2ccc3c(c2)CC(=O)N3)ncc1C(F)(F)F)S(C)(=O)=O | 70% | 0% | 0% | 0% | 17% | 0% |  | 0% | 0% | 87% | 41% | 0% | 61% | 0% | 0% | 0% | 27% | 0% | 0% | 96.5%
10 | Cn1ccc2ncnc(Oc3ccc(NC(=O)Nc4cnn(C(C)(C)C)c4)c(Cl)c3)c21 | 4% | 9% | 0% | 17% | 3% | 0% | 0% | 0% | 44% | 100% | 4% | 29% | 0% | 12% | 40% | 0% | 0% | 6% | 0% | 0%
11 | CN(c1cccc(CNc2nc(Nc3ccc4c(c3)CC(=O)N4)ncc2C(F)(F)F)c1)S(C)(=O)=O | 28% | 0% | 0% | 0% | 0% | 0% | 71% | 0% | 0% | 85% | 78% | 19% | 70% | 3% | 0% | 0% | 16% | 0% | 17% | 89%
12 | Cc1ccc(Nc2ccnc(Nc3ccc4c(c3)CS(=O)(=O)C4)n2)cc1O.Cl [GW579362] | 87% | 0% | 0% | 47% | 0% | 84% | 83% | 9% | 42% | 100% | 99.8% | 66% | 95.7% | 25% | 93.6% | 98.6% | 89% | 48% | 50% | 81%
13 | C[C@@H](Oc1cc(-n2cnc3ccc(-c4ccncc4)cc32)sc1C(N)=O)c1ccccc1Cl [GSK483724] | 27% | 0% | 0% | 0% | 33% | 23% | 0% | 0% | 11% | 22% | 93% | 70% | 73% | 40% | 26% | 0% | 3% | 23% | 19% | 42%
14 | NC(=O)c1ccc(-c2cc3ncnc(SCC(=O)O)c3s2)cc1 | 0% | 0% | 0% | 100% | 0% | 44% |  | 0% | 3% | 0% | 0% | 0% | 19% | 0% | 18% | 3% | 0% | 0% | 0% | 0%
15 | CCn1c(-c2nonc2N)nc2cncc(CNC3CCNCC3)c21.Cl [SB-747651] | 50% | 74% | 86% | 0% | 55% | 20% | 0% | 1% | 97.5% | 5% | 30% | 0% | 6% | 0% | 5% | 19% | 0% |  |  | 0%
16 | FC(F)(F)c1cc(Br)cc(Nc2nccc(-c3cnn4ncccc34)n2)c1 [GW810578] | 0% | 25% | 0% | 0% | 0% | 0% | 80% | 12% | 0% | 0% | 0% | 82% | 0% | 4% | 69% | 20% | 15% | 36% | 23% | 12%
17 | COc1cc2nccc(Nc3ccc(Oc4ccccc4)cc3)c2cc1OC.Cl [GI261656] | 6% | 0% | 0% | 0% | 0% | 48% | 0% | 3% | 11% | 23% | 11% | 0% | 4% | 6% | 98.3% | 3% | 50% | 16% | 29% | 27%
